Results: PubChem BioAssay AID1347165 (National Center for Advancing Translational Sciences (NCATS), 2019)
Among all 220,000 compounds or so, about 5,700 (2.6%) were called active. Another 18% or so got no clear call; they are omitted. The call rests on the fitted dose curve; in most records, active means well fitted inhibition curve with a large enough effect; inconclusive means small, poorly fitted or top-dose-only effect; inactive means no such curve, though single readings can be large or run the other way. The entries come from a sample that favours actives as a whole.

Target: Lysine-specific demethylase 5B (Homo sapiens) (UniProt Q9UGL1)
Test: Primary screen for KDM5B Histone Demethylases FDH-coupled qHTS; further: nearly all actives have a fitted effect of over 70% in size; on activity change, negative = inhibition: 0% is about no effect
Conditions: FDH-coupled NADH fluorescence (FDH is formaldehyde dehydrogenase); series mostly up to 57.7 µM; activity change, negative = inhibition: at the top concentration
Excerpt: Assay Submitter (PI): Qin Yan, Ph.D. (Yale University) and Xiaodong Cheng, Ph.D. (MD Anderson) This project was funded as part of the NCI NEXT Program and Chemical Biology Consortium (CBC) The histone demethylases, KDM5A and KDM5B catalyze the demethylation of lysine 4 on histone H3 (H3K4me3/2). They are overexpressed in a variety of cancers and have been implicated in cancer cell growth, metastasis, drug resistance, and tumor growth. KDM5A is amplified and overexpressed in breast and gastric cancer; and is translocated in leukemia. While KDM5B is highly expressed in human mammary tumors and breast cancer cell lines, but not in normal adult breast tissue. Moreover, knockdown of KDM5B leads to upregulation of tumor suppressor genes, including BRCA1. The goal of this project is to employ qHTS to identify selective small molecule inhibitors of KDM5A/B demethylase activity to better understand the role of KDM5 in cancer and to develop novel therapies. We employed an FDH-coupled assay previously reported by Sakurai et al. to monitor in vitro KDM5 demethylase activity. Compounds showing dose response inhibition are re-acquired, validated, and tested for non-specific interference with the formaldehyde dehydrogenase (FDH) counterscreen. True inhibitors are validated using an AlphaLisa secondary screen, which employs an H3K4(me2-1)-specific antibody to monitor demethylation of a biotin-tagged H3K4(me3) peptide substrate. Inhibitors are profiled against KDM4A and KDM6A AlphaLisa counterscreens to determine level of demethylase specificity; and against the TruHits counterscreen to eliminate non-specific inhibitory activity on the AlphaLISA detection method. Selective inhibitors identified from the primary and secondary screening are tested in cells using immunofluorescence to monitor global H3K4 tri-methylation as a measure of KDM5A/B inhibition. Early Translation Branch (ETB) National Center for Advancing Translational Sciences (NCATS), Rockville, MD National Institute of Health (NIH), Bethesda, Maryland [1] Sakurai, M et al. A miniaturized screen for inhibitors of Jumonji histone demethylases. Mol Biosyst. 2010 Feb;6(2):357-64. doi: 10.1039/b912993f. Epub 2009 Oct 8.
Materials: 1536-well Black, solid bottom, medium binding assay plate is purchased from Greiner Bio-one. The enzymes (KDM5B) and substrate (H3K4me3/2) are provided by the principal investigators. The buffer for this assay is composed of 50mM HEPES at pH 7.5 with 0.01% Tween-20. FDH coupled Demethylase qHTS protocol: Three microliter enzyme mix (buffer + 200nM KDM5BDeltaAP final concentration) is dispensed into the assay plate using the BioRAPTR Flying Reagent Dispenser (FRD; […]). Compound (at various final concentration) and control solution is pin transferred to the assay plate using the Kalypsys 1536-pin tool apparatus. The assay plate is incubated for 10 min at room temperature followed by addition of 1uL substrate mix (buffer + 100uM ascorbic acid, 50uM ferrous ammonium sulfate, 12.5uM H3K4Me3, 25uM a-ketoglutarate, 0.25 mM NAD+, 0.25 U/mL formaldehyde dehydrogenase using the FRD yielding a total reaction volume of 4 uL. Initial fluorescence (Read1) is detected using the PerkinElmer ViewLux plate reader equipped with 340 nm excitation and 450 nm emission filters. The final fluorescence (Read2) signal is obtained after 30 min of room temperature incubation. Delta RFU is calculated (Read2 - Read1) and is used to generated dose response curves.
Potency means the concentration at half of the fitted maximal effect.

Lysine-specific demethylase 5B (Homo sapiens), sequence (Q9UGL1 whole entry, looked up): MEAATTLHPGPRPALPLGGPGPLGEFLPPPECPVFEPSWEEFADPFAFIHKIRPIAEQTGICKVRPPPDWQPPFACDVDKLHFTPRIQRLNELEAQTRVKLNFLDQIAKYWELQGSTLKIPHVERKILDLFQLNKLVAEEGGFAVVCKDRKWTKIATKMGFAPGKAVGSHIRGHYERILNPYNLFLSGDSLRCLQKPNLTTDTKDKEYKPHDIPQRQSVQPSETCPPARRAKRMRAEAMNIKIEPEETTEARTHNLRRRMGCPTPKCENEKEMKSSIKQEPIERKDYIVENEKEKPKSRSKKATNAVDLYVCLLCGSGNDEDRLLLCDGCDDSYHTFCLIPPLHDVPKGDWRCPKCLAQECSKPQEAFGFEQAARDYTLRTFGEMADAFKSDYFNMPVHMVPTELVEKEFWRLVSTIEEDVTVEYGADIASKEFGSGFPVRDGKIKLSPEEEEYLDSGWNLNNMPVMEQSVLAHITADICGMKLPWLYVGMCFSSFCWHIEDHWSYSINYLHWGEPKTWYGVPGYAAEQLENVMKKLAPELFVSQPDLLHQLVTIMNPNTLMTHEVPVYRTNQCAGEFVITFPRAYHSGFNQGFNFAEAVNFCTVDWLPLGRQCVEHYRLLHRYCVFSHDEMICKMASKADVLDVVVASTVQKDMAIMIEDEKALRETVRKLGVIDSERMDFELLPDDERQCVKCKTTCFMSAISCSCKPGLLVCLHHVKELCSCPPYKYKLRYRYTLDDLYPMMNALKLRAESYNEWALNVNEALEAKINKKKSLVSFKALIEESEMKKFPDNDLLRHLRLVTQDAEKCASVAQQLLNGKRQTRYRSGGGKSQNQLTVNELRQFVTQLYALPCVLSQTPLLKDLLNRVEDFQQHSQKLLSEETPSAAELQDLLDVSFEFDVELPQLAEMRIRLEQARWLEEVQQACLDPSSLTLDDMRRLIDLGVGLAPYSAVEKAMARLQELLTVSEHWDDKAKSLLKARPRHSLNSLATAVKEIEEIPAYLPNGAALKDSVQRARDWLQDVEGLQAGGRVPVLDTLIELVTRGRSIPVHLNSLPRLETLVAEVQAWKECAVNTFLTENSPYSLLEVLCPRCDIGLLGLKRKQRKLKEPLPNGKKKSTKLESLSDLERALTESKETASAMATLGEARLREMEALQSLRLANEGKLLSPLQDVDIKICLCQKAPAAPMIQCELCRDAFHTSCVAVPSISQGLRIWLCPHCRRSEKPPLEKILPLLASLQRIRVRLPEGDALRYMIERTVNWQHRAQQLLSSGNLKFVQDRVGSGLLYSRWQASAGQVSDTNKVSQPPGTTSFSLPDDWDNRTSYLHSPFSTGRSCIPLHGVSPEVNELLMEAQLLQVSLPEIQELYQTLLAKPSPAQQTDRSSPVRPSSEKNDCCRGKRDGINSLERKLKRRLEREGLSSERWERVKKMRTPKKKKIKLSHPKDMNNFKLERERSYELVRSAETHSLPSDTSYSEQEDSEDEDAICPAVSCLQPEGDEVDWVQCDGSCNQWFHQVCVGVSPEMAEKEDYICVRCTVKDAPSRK

Activity change, negative = inhibition, inactive:
O=C1CCN(C(=O)c2nccc3ccccc23)CCOCCN1 -7.83%, CCOc1cc(C)c(Cl)cc1S(=O)(=O)N1CCCCC1C (configuration not stated) -1.68%, c1csc(CNCC2CCNCC2)c1 -4.86%, Cc1ccc(-n2c(SC(C)C(=O)c3ccc(F)c(F)c3)nnc2N2CCOCC2)cc1 (configuration not stated) 16.4%, Cc1ccc(C(=O)NC2CCN(c3cnn(CC4CC4)c(=O)c3)CC2)c(C)c1 -10.1%, CC(C)(C)c1ccc(OCC(=O)N2CCC(c3nc4ccccc4s3)CC2)cc1 10.7% [at 11.5 µM], O=C(c1ccccc1F)N1CCC2(CC1)C(=O)NN=C2C1CC1 7.64% [at 86.2 µM], CN(C)c1ccc(C(=O)N[C@H]2C[C@H]3C(=O)NC[C@@H](CCC(=O)N4CCCCC4)N3C2)cc1 -22.1%, CNS(=O)(=O)c1ccc(NC(=O)Nc2ccc3c(c2)OCO3)cc1 5.61%, Cc1cccc(C(C(=O)N2CCN(S(=O)(=O)N(C)C)CC2)N(C)C)c1 (configuration not stated) -7.54%, CC/C(=N/N=C(/CC)c1ccccc1)c1ccccc1 23.2%, O=C(NC1CCCCC1)c1ccc(Cn2c(SCc3ccccc3)nc3cccnc32)cc1 -21.5%, CCc1nonc1NC(=O)COc1ccc(C)c(C)c1 7.03%, C=CCNC(=O)C1N(C(C)C)C(=O)C12CCCC2 (configuration not stated) -0.645%, O=C(CCn1cccn1)N[C@@H]1CN(Cc2ccccc2)C[C@H]1CO 14.5%, CNC(=O)c1sc(NCc2ccccc2OC)nc1C -25%, O=C(Nc1ccsc1)N[C@H]1C[C@H]2C(=O)NC[C@@H](CCC(=O)N3CCC(O)CC3)N2C1 -27.4% [at 86.2 µM], O=C(CN1N=C(c2ccccc2F)c2cc(Cl)ccc2S1(=O)=O)Nc1cc(F)ccc1F 1.12%, Cc1ccccc1NC(=O)Cn1c(=O)n(Cc2ccco2)c(=O)c2ccc(C(=O)NC3CCCC3)cc21 -27.5%, COCCCNC(=O)c1ccc2c(c1)n(Cc1cccc(OC)c1)c(=O)c1ccnn12 -15%, Cc1oc2ccn(Cc3cccc(F)c3)c(=O)c2c1C(=O)NCc1cccnc1 1.67%, Cn1c(=O)c2c(nc(SCC(=O)Nc3ccccc3F)n2Cc2ccccc2)n(C)c1=O -9.27%, O=C(Nc1ccc(F)cc1F)c1ccc2c(c1)n(Cc1cccc(F)c1)c(=O)c1ccnn12 -0.702%, CCCCc1ccc(C(=O)NCc2cccnc2)cc1 12.1%, CCOC(=O)C1CCN(C(=O)c2cccc(S(=O)(=O)N(CC)c3ccccc3)c2)CC1 -3.52%, Cc1[nH]c2ccccc2c1C=O 3.68%, CCCn1nc(C(=O)NCc2ccc(OC)cc2)c2ccccc2c1=O 7.93%, COc1ccc(C(=O)OCC(=O)NCC(F)(F)F)cc1 10.4%, COc1ccc(Nc2cc(C(=O)N3CCOCC3)c3ccccc3n2)cc1 -11.2%, COc1ccc(N2CCN(c3nc(C(=O)NC4CCCCCC4)cs3)CC2)cc1 -9.1%, COC(=O)c1ccc(COC(=O)c2ccc(N3CCOCC3)nc2)cc1 14.6%, COCc1nc(CCNC(=O)CCc2ccccc2)no1 0.693%, CN(C)C(=O)c1n[nH]c2c1CN(C(=O)c1cccc(C(F)(F)F)c1)CC2 0.85%, CN(C)[C@@H]1CN(C(=O)c2cccn2C)CC[C@@H]1CO 12.6%, O=C(CSc1nnc(-c2ccccc2)c2ccccc12)c1ccc2c(c1)OCCCO2 0.618%, O=C(Cn1ccn2nc(-c3ccc(F)cc3)c(CO)c2c1=O)NC1CCCC1 -16.7%, O=C1CC(c2nc(-c3ccc(Oc4ccccc4)cc3)no2)CN1c1ccccc1 (configuration not stated) 21.5%, CCOc1cc(C2CC(=O)NC(SCC(=O)OC)=C2C#N)ccc1O (configuration not stated) -15.6%, CCCCc1nc(SCC(=O)Nc2nnc(C(C)C)s2)n[nH]1 -21.5%, CC(C)C(=O)NC(Nc1ccccc1Cl)(C(F)(F)F)C(F)(F)F -7.69%, CCc1ccc(CCC(=O)NC)cc1 7.21%, COc1ccc(-c2csc3c2NC(=O)CC3c2ccc(OCC(N)=O)c(OC)c2)cc1 (configuration not stated) 15.1%, NC(=O)c1ccc(NC(=O)CCc2ncc(-c3ccc(F)cc3)o2)cc1 -4.37%, N#CC1=C(N)Oc2n[nH]c(-c3ccc4c(c3)OCO4)c2C1c1cccc(O)c1 (configuration not stated) -29.3%, O=C(c1nc(-c2cccnc2)c2cnccn12)N1CCN(c2ncccn2)CC1 -2790%, COc1ccc(NC(=O)CSCc2ccc(F)cc2Cl)cc1 2.87%, Cc1cccc(OC(C)C(=O)Nc2cc(-c3ccc(F)c(F)c3)no2)c1C (configuration not stated) -3.36%, COCC(=O)Nc1ccc2c(c1)CN(Cc1ccccc1F)C(=O)C(C)O2 (configuration not stated) -4.01%, O=C(NCc1ccc(CN2CCCCC2)cc1)c1cc2ccccc2oc1=O 97.4%, COP(=O)(OC)c1nc(-c2cccs2)oc1NCc1ccc(C)cc1 -3030%, CCn1nc(C(=O)Nc2ccc(I)cc2C)c2ccccc2c1=O 7.2%, CCC(C)c1ccc(NC(=S)N2CCCC2)cc1 (configuration not stated) -10.6%, CCc1nc(-c2ccc(OC3CCN(C(=O)Cc4c[nH]c5ccccc45)C3)cc2)no1 (configuration not stated) 7.34%, Cc1ccnc(N2CCCC(C(=O)NC3CC3)C2)n1 (configuration not stated) -15%, O=C(Nc1cccnc1)c1ccc2c(c1)OCCN(Cc1ncccn1)C2 7.08% [at 86.2 µM], CC(C)c1ccc(/C=C(/C#N)c2nc3ccccc3[nH]2)cc1 -14.6%, Cc1ccc(NC(=O)c2ccccc2SCC(=O)NC2CC2)c(C)c1 -7.22%, COc1ccc(CN[C@@H]2CCC[C@@H](C(=O)NCc3cc(C)on3)CC(=O)N(C)C2)cn1 -11.1% [at 86.2 µM], COc1cccc(OCCN(C)Cc2cn(-c3ccccc3)nn2)c1 5.71%, O=c1oc2ccccc2c2nc(-c3ccccc3)c(-c3ccccc3)nc12 13.1%, O=C(/C=C/c1ccc(F)cc1)NNC(=O)c1ccc(NC(=O)C2CCCCC2)cc1 22.8%, COc1ccccc1N1CCN(C(=O)c2ccccc2-c2ncc[nH]2)CC1=O 10.5%, CC(C)Oc1ccc(/C(O)=C2\C(=O)C(=O)N(c3nccs3)C2c2cccc(Br)c2)cc1 (configuration not stated) -24%, Cc1ccc(NC(=O)CN(C)C(=O)c2cc3ccc(F)cc3nc2C)cc1 -9.53%, Cc1ccccc1C(=O)N1CCN(c2ccc([N+](=O)[O-])c(-n3nc(C)c4ccccc4c3=O)c2)CC1 8.7%, C=C(Br)CN1CCCC1 -17.3%, COC(=O)[C@@H]1C[C@@H](NC(=O)c2ccc(-c3nnn(C)n3)cc2)CN1C -8.97%, COCCN1C(=O)C(O)=C(C(=O)c2ccc(C)o2)C1c1ccc(O)c(OC)c1 (configuration not stated) -14.1%, NC(=O)c1cccc(-c2ncc3c(n2)OCCN(Cc2ccccc2)C3=O)c1 -15.6% [at 86.2 µM], COc1ccccc1C(=O)N1CCC2(C1)C(=NC1CCCCC1)NC(=O)N2c1cccnc1 (configuration not stated) 22.3% [at 115 µM], CC(NC(=O)c1ccc(F)cc1)C12CC3CC(CC(C3)C1)C2 (configuration not stated) 14.3%, CC(C)(C)OC(=O)N1CCN(C(=O)c2cc(-c3ccncc3)nc3ccccc23)CC1 8.94%, CC(C)(C)C(=O)COC(=O)c1cc(-c2ccccc2)c(N2CCOCC2)s1 -15.4%, CCOC(=O)c1c(C)[nH]c(C)c1S(=O)(=O)N(C)CC(=O)Nc1cc(C)cc(C)c1 12.9%, O=C(CCc1ncc(-c2ccc(F)cc2F)o1)Nc1ccccc1 6.26%, Cc1nc(NC(C)C)sc1C(=O)Nc1ccccc1 -3.94%, Cc1n[nH]c(C)c1CCC(=O)N[C@@H]1CN(S(C)(=O)=O)C[C@H]1CN(C)C -5.53%, C=CCOC(=O)Nc1nc2c(s1)C[C@@H]1[C@](C)(CO)[C@H](O)CC[C@@]1(C)[C@@H]2CC(=O)N(CC)CC 1.16%, CC(C)C(=O)Nc1ccc2oc(-c3cccc(Cl)c3)nc2c1 -19.6%, O=C(NC1CCN(c2cc(-c3ccccc3)[nH]n2)CC1)c1cccs1 5.39%, C=CCn1c(SCc2coc(-c3cccc(Cl)c3)n2)nnc1C1CCS(=O)(=O)C1 (configuration not stated) -12.8%, c1ccc(CNCc2cccc3ccccc23)cc1 -14.2%, CC1(C)C2CCC1(CS(=O)(=O)NCCc1c[nH]c3ccccc13)C(=O)C2 (configuration not stated) -1.56%, Cc1ccccc1C(=O)NCc1c[nH]c2ncccc12 -7.61% [at 86.2 µM], Cc1ccc(CNC(=O)c2cc(=O)c3ccc(C)c(C)c3o2)cc1 13.1%

Potency, active:
CCn1cnnc1CC1CCN(C(=O)c2cc(-c3ccc(F)cc3)nc3ccccc23)CC1 22.4 µM, Cc1ccc(N2CCC(NC(=O)c3ccc4[nH]ccc4c3)C2=O)cc1C (configuration not stated) 31.6 µM, O=C(c1cc2cccnn2n1)N1CCOCC1 31.6 µM, COc1cccc(-c2cn3c(n2)NCCC3)c1 25.1 µM, COCCN1C(=O)c2cccn2CC1CNC(=O)c1cc2ccccc2[nH]1 (configuration not stated) 28.2 µM, Cc1ccccc1CN1Cc2nc(NCc3ccncc3)ccc2OCC1=O 35.5 µM, COc1ccc(-c2ccnc(-c3nnc(C)n3C3CCN(C)CC3)c2)cc1OC 31.6 µM, Cc1noc(C)c1-c1nccc2c(=O)cc(N3CCOCC3)oc12 39.8 µM, CCC(=O)Nc1ccc2nnc(-c3ccc(C(=O)Nc4ccc(OC)cc4)cc3)n2c1 25.1 µM, COc1ccccc1-c1ccc(C(=O)O)cc1 112 µM, Fc1ccc(Cc2nc3nccc(-c4ccco4)n3n2)cc1 20 µM, CC(O)CNC(=O)c1ccc(-c2ncc3cnc(C4=CCOCC4)cn23)cc1 (configuration not stated) 35.5 µM, CCCS(=O)(=O)N1CCC(Nc2nccnc2OCC)CC1 15.8 µM, O=C(NC1CCN(c2cc(-c3cccs3)[nH]n2)C1)c1ccc(Br)cc1 (configuration not stated) 4.47 µM, COc1ccc2[nH]c(C(=O)N[C@@H]3CN(S(C)(=O)=O)C[C@H]3CN(C)C)cc2c1 28.2 µM, CN(C)c1cccc(-c2cn(C)c(=O)n3cc(COc4ccc(Cl)cc4)nc23)c1 25.1 µM, CN(C)C[C@@H]1CN(S(C)(=O)=O)C[C@H]1NC(=O)c1nn(C)c2ccccc12 28.2 µM, Fc1ccc2oc([C@H]3CCN(C4CCOCC4)C3)nc2c1 44.7 µM, O=C(NC1CCN(c2cc(-c3ccc(Cl)cc3)[nH]n2)C1)c1c[nH]c2ccccc12 (configuration not stated) 11.2 µM, COc1ccc(OCC2(C)COc3ccc(C(=O)NC4CCOCC4)cc3N2)cc1 (configuration not stated) 25.1 µM

Potency, inactive:
CCN(CC)c1nc2ccccc2nc1C(=O)Nc1ccc(C)cc1C, Cc1ccc2c(C)cc(SCC(=O)NC3CC3)nc2c1
